# Hits are enriched below; roughly 7.8% of the tested compounds scored in any of these assays.
# HCV inh: inhibitors of hepatitis C virus infection. Potency, µM (highest dose often 41.8 µM), for inactives: at the top dose activity change, negative = inhibition, most hits filed as inhibitors. 3.4% of 340,000 active. Huh7.5.1 HCVcc-Cre infection, luciferase reporter, 44 h; active = well fitted inhibition curve with a large enough effect; inconclusive = small, poorly fitted or top-dose-only effect, or another doubt; inactive = no such curve, though single readings can be large or run the other way; also: potency is read from the fitted curve at half-maximal effect
#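 Luciferase read-out (15 sec integration) after a 15 min room-temperature substrate step quantifies HCVcc-Cre infection. Cells, 1,000 per well, had compound added 4 h post-plating, then virus at ~0.5 moi, and were cultured 44 h.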
# HCMV antiviral: human cytomegalovirus inhibition. HFF cells, HCMV-luciferase reporter, 72 h; stronger effect = lower value. activity change, negative = inhibition, % at 57.5 µM. 4.5% of 410,000 active; in the data active = activity change below about -60%; inconclusive = no clear call, values can overlap the other calls; inactive = above about -39%
#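 After 16 h attachment at 37C, HFF cells received test compound and HCMV-luciferase (1 PFU/cell); reporter luminescence read 72 h later, data normalized against buffer-only and known inhibitor Salinomycin.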
# VACV Venus inh: vaccinia inhibition (Venus reporter) | AID 720580 | 0.46% of 330,000 active | Potency, µM (top dose mostly 36.5 µM), inactives show top-dose activity change, negative = inhibition, hits mostly inhibitors | Vaccinia virus Venus reporter expression, fluorescence; calls by dose curve; tested in A549 cells; also: potency is read from the fitted curve at half-maximal effect; nearly all actives have a fitted effect of over 30% in size
# Marburg entry inh: blocks Marburg virus binding to or entry into cells. Potency, µM (doses to about 37.8 µM), inactives show top-dose activity change, negative = inhibition, usual class: inhibitors. 1.8% of 300,000 active. Marburg virus pseudotyped entry inhibition, cell reporter; calls by dose curve; tested in HEK293 cells; also: potency is read from the fitted curve at half-maximal effect
# VACV mCherry inh: inhibitors of vaccinia virus infection (mCherry reporter signal). AID 720579. Vaccinia virus mCherry reporter infection, fluorescence. Potency, µM (highest dose often 36.5 µM), for the others: at the highest dose activity change, negative = inhibition, actives largely listed as inhibitors. 0.63% of 310,000 active; calls by dose curve; tested in A549 cells; also: potency is read from the fitted curve at half-maximal effect; nearly all actives have a fitted effect of over 35% in size
# Lassa entry inh: blocks Lassa virus binding to or entry into cells. 1.2% of 300,000 active. Potency, µM (titrated, usually from 37.9 µM), for inactives: at the highest dose activity change, negative = inhibition, most hits filed as inhibitors. Lassa virus pseudotype entry inhibition, cell reporter. AID 540256; calls by dose curve; tested in HEK293 cells; also: potency is read from the fitted curve at half-maximal effect; nearly all actives have a fitted effect of over 50% in size
# Active calls of the source: *; i = inactive; u = inconclusive; x = no result shown; [ ] = dose if it differs, or a comment. % is scaled to controls: 0 for no effect and ±100 for the full control effect.
SMILES,HCV inh,HCMV antiviral,VACV Venus inh,Marburg entry inh,VACV mCherry inh,Lassa entry inh
CCOCCCNC(=O)c1c(NC(=O)c2cc(=O)c3cc(C)c(C)cc3o2)sc2c1CCC2,x,24,-1%,4%[46.1 µM],-6%,0%[46.1 µM]
COc1ccc(CN2CCCC(CO)(Cc3ccc(F)cc3F)C2)cc1 (stereo not drawn),1%,-4,-14%,10µM*,u,-42%[46.1 µM]
Cc1ccc(OCc2ccc(-c3ccccc3)cc2)c([N+](=O)[O-])n1,u,-83*,-14%,-1%[46.1 µM],-19%,-21%
N#Cc1ccccc1CN1CCN(c2ncc(C(=O)NCc3ccco3)s2)C1=O,x,-24,x,x,x,x
COC(=O)c1cc(O)cc(OC)c1C(=O)c1c(O)cc(C)cc1O,3%,28,-2%,x,-11%,x
Cc1nc(N2CCN(C(=O)COc3ccccc3)CC2)c2c(C)c(C)sc2n1,13µM*,-23,u,u,u,u
Cc1nc2ccccc2n1CC(O)COc1ccc(Br)cc1 (stereo not drawn),u,-80*,-11%,u,-19%,x
CCc1ccc2[nH]c3nc(SCC(=O)NNC(=O)c4ccc(C(C)(C)C)cc4)nnc3c2c1,u,-106*,x,4.6µM*,x,u
Cc1ccc(S(=O)(=O)N2CCN(c3nc(N(C)c4cc(Cl)ccc4O)nc4ccccc34)CC2)cc1,x,x,-17%,x,-15%,x
Cc1ccc(-c2csc3ncnc(N4CCN(c5ccccc5O)CC4)c23)cc1,u,-38,-5%,u,u,u
COc1ccccc1CN1C(=O)C(=O)c2cccc(C)c21,x,51,-7%,10%[46.1 µM],-14%,27%[46.1 µM]
CC1(C)CC2CC(C)(CN2c2ncnc3ccccc23)C1 (stereo not drawn),11µM*,-63*,u,u,-17%,-30%
CC(=O)c1cccc(NS(=O)(=O)c2ccc(N/C=C/C(=O)c3ccc(F)cc3)cc2)c1,11µM*,u,-27%,-61%,u,u
COc1ccc(Cl)cc1N1C(=O)CN(Cc2cc(OC)c(OC)c(OC)c2)C1=S,16µM*,-6,x,x,x,x
CCN(CC)CCn1c(=N)n(CC(O)COc2ccccc2)c2ccccc21 (stereo not drawn),u,0,-28%,4.5µM*,-10%,6%
COc1ccc(NC(=O)c2ccc(-c3ccc([N+](=O)[O-])cc3)o2)cc1,-15%,-61*,10%,u,-12%,17%[46.1 µM]
COCCNC(=O)c1ccc(C(=O)C(=O)c2ccccc2)cc1,5%,-3,-11%,23%,i,8%
O=C(C=Cc1ccccc1)c1c[nH]c2ccccc2c1=O,11µM*,-77*,-29%,u,u,u
Nc1ccc2ccc(N)cc2c1,x,-65*,x,x,x,x
COc1ccc([C@H]2CC(=O)C=C(c3ccccc3)C2)cc1OC,u,8,-24%,x,-28%,x
Cc1c(C(O)CN2CCN(Cc3ccc4c(c3)OCO4)CC2)c2ccccc2n1C (stereo not drawn),18µM*,-28,-5%,u,-21%,u
Cc1cc(C)n2nc(SCC(=O)c3cc(C)n(-c4cc(C)on4)c3C)nc2n1,4.5µM*,u,u,-19%,-7%,-18%
CC(C)N1C(=S)N=C2C=C(C(F)(F)F)C=CC21 (stereo not drawn),x,x,x,-18%[46.1 µM],x,x
C=CCN1CCCC1CNC(=O)c1cc2[nH]nnc2cc1OC (stereo not drawn),5%,-68*,-7%,x,-10%,x
COc1ccc(CCNc2nc(SCc3ccccc3F)nc3ccccc23)cc1OC,x,45,-26%,x,-27%,8%[46.1 µM]
SMILES,HCV inh,HCMV antiviral,VACV Venus inh,Marburg entry inh,VACV mCherry inh,Lassa entry inh
O=C(/C=C/c1cccs1)Nc1ccc(N2CCOCC2)c(S(=O)(=O)Nc2cc(Cl)ccc2Cl)c1,u,-11,-13%,-29%,-15%,-4%
N#Cc1ccc(CSc2nnc(-c3cccs3)n2-c2ccccc2)cc1,0.63µM*,-29,x,u,x,u
CCN(CCC#N)c1ccc(/C=C/c2ccnc3ccccc23)cc1,x,x,-7%,x,0%,x
O=C1NC(Cc2ccc(O)cc2)c2nc3cc(Cl)ccc3c(=O)n2-c2cc(Cl)ccc21 (stereo not drawn),25µM*,-20,u,x,u,x
Cc1ccc(NCC(=O)N=Nc2c(O)[nH]c3ccc([N+](=O)[O-])cc23)cc1,-10%,0,-1%,-2%,i,-20%
CN1C(=O)C(CC(=O)Nc2ccccc2F)N(NC(=O)c2ccc(Br)cc2)C1=S (stereo not drawn),1%,0,-11%,13µM*,-8%,-15%[46.1 µM]
CC[C@]12c3[nH]c4ccccc4c3CCN1C(=O)C(CC(=O)NCCc1ccccn1)C[C@@H]2C(=O)N1CCN(C(=O)c2ccco2)CC1 (stereo partly drawn),0.56µM*,5,-15%,x,i,x
Cc1ccccc1CNc1ncnc2cc(Cl)ccc12,-60%,u,-10%,4%,-10%,-6%
NC(=O)NC(=O)CC1S/C(=N/N=C/c2ccccc2)NC1=O (stereo not drawn),9%,2,-12%,0%[46.1 µM],i,10%[46.1 µM]
Cc1cc(C(=O)CSc2nnnn2C)c(C)n1-c1ccc2c(c1)OCCO2,-8%,53,x,-22%,x,27%
COc1ccc(Nc2ccnc3ccccc23)cc1,u,u,-20%,u,x,-4%
O=C(c1cn(C2CCCN(Cc3cc(Cl)ccc3O)C2)nn1)N1CCCCC1 (stereo not drawn),x,x,-6%,x,-3%,x
CCc1cc2c(nc1CC)CCCN2S(=O)(=O)c1ccc(C#N)cc1,x,24,x,x,x,x
C=CSc1sc(Cl)c(N2CCOCC2)c1[N+](=O)[O-],9%,u,-8%,u,-12%,u
CCc1ccc(C(=O)c2cn(CC(=O)NC3CCCCC3)c3nc(C)ccc3c2=O)cc1,x,-6,-13%,x,-7%,2%[46.1 µM]
O=C1CCC2S/C(=C/Nc3ccc(C(F)(F)F)cc3)C(=O)N12 (stereo not drawn),18%,-78*,-16%,u,-4%,u
O=S(=O)(c1ccc(Br)cc1)N1CCn2cccc2C1c1ccc(Br)cc1 (stereo not drawn),x,-22,10%,x,3%,-10%[46.1 µM]
C[C@H](CO)N1C[C@H](C)[C@@H](CN(C)C(=O)Nc2ccc3c(c2)OCCO3)OCc2cn(nn2)CCCC1=O,x,12,x,x,x,x

# Compound activity as filed in PubChem BioAssay.
